Measurements as given in PubChem BioAssay (NCI).
About 83,000 compounds went through this panel and 20% of them were active in at least one assay; those are over-represented in the sample as a whole.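 Plates (96-well) were seeded with cells, treated with compound at one concentration, and incubated for 48 hours before percent growth was determined.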 A number with no mark means an inactive call. The source made the active and inactive calls. How the source made its calls: active means growth percent below 10; inactive means the rest.

System: NCI/ADR-RES ovarian
Assay: NCI-60 one-dose screen, 48 h (100 = growth as untreated, 0 = no growth, -100 = all killed)
Details: 10 µM unless noted

Row | SMILES | growth
1 | Nc1nc(N)nc(N2CCCCC2)n1 | 110%
2 | O=C1NCC2CCCC1C2 (configuration not stated) | 106%
3 | Cc1cc(CO)c(O)c(CO)c1 | 96.1%
4 | C#CC(O)c1ccccc1 (configuration not stated) | 107%
5 | COc1ccc(Br)c(C=O)c1 | 51.6%
6 | COC(c1ccc2c(c1)OCO2)C(C)Br (configuration not stated) | 106%
7 | O=C(O)c1ccccc1Cc1ccc2c(c1)CCCC2 | 115%
8 | O=[N+]([O-])c1ccc(-c2nc(N(CCO)CCO)c3ccccc3n2)o1 | 5.04% (active)
9 | O=Cc1ccc(Cl)c(Cl)c1 | 95.4%
10 | CCC(C)C1CCC(O)CC1 (configuration not stated) | 103%
11 | CC(C)c1ncc([N+](=O)[O-])n1C | 108%
12 | COc1ccc(/C=C\C(=O)/C=C/c2ccc(OC)cc2)cc1 | 99.2%
13 | Nc1cc2c(cc1Cl)C(=O)c1ccccc1C2=O | 24.1%
14 | Cc1ccc(Cc2ccc(C)cc2)cc1 | 108%
15 | N#C/C(=C\c1ccc2c(c1)OCO2)c1ccccc1 | 47.8%
16 | CCOC(=O)c1c[nH][nH]c1=O | 98.4%
17 | O=c1[nH]c(=O)c2cc(Cl)cc(Cl)c2[nH]1 | 131%
18 | CC(=O)c1cc(O)ccc1O | 92.8%
19 | Nc1ccn(C2CC(N)C(CO)O2)c(=O)n1 (configuration not stated) | 46%

Row | SMILES | growth
20 | CNc1ccccc1C(N)=O | 97.9%
21 | Cn1c(=O)[nH]c2ccccc2c1=O | 102%
22 | CCOC(=O)C(C#N)=C1CCN(C)CC1 | 115%
23 | NNC(=O)c1ccccc1N | 105%
24 | COC(CCCl)c1ccc(Cl)cc1 (configuration not stated) | 98.6%
25 | C=CCC(OC(C)=O)c1ccc(OC)c(OC)c1 (configuration not stated) | 116%
26 | COc1ccc(C2CCCCC2=O)cc1 (configuration not stated) | 108%
27 | O=[N+]([O-])c1c(Cl)ncnc1Cl | 118%
28 | CCN(CC)c1ccc2nc3ccc(N=Nc4ccc(N(C)C)cc4)cc3[n+](-c3ccccc3)c2c1 | 0.224% (active)
29 | c1ccc2[nH]c(Cc3nc4ccccc4[nH]3)nc2c1 | 110%
30 | CC1=CC(=Nc2ccc(N(C)C)cc2)C=C(C)C1=O | 83.2%
31 | N#CCCN1C(=O)CCC1C(=O)O (configuration not stated) | 119%
32 | O=C(O)Cc1cccc2ccccc12 | 100%
33 | Cc1nc(C)c(C(=O)O)cc1C(=O)O | 107%
34 | Clc1ccc(/C=C/c2ccccn2)cc1 | 98.8%
35 | N#CC1(O)CCCCC1 | 94%
36 | CCNc1ncnc2[nH]ncc12 | 105%
37 | CC12CCC3c4ccc(O)cc4CCC3C1CCC2=O (configuration not stated) | 111%
